This is an account of results in PubChem BioAssay AID1490 (National Center for Advancing Translational Sciences (NCATS), 2009).

Values joined by “and” are separate entries in the source; they are usually repeats but may differ in a detail not shown here. Equal values may be shown once. Among all 310,000 compounds or so, about 11,000 (3.5%) were called active. Roughly 4% stayed inconclusive and do not appear here. Calls come from the whole dose curve; as a rule, active = well fitted inhibition curve with a large enough effect; inconclusive = small, poorly fitted or top-dose-only effect, or another doubt; inactive = no such curve, though single readings can be large or run the other way. Shown is part of a subset that was picked to be rich in actives.
Potency is the fitted concentration of half-maximal effect.

In the assay the target is 4'-phosphopantetheinyl transferase ffp (Bacillus subtilis) (UniProt Q9F4F7). In words: qHTS Assay for Inhibitors of Bacillus subtilis Sfp phosphopantetheinyl transferase (PPTase).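 For largest response in the series, negative = inhibition: 0% = enzyme reaction without inhibitor and -100% = no enzyme wells.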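 Note: the enzyme is Sfp with the accession as filed and its product quenches rhodamine fluorescence.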 The settings on record: Biochemical Sfp PPTase activity. The gist of the method: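 Step 1, compound plus 15 nM Sfp-PPTase, 15 min, room temperature. Step 2, add rhodamine-CoA (5 uM) and BHQ-2-YbbR (12.5 uM). Step 3, read 525/598 nm fluorescence at 0 and 30 min.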
For `CCOc1ccc2nc(Nc3nc4ccc(NC(C)=O)cc4s3)sc2c1`, the largest response in the series, negative = inhibition is -21.4% (inactive).
The same measure, in the same setting: then `Cc1ccc(NC(=O)CSc2nnc(CNC(=O)c3ccccc3F)o2)cc1Cl`, with 12.4% (inactive); and `Cn1ncc2c(N3CCCCC3)nc(NCCCO)nc21`, with 14.5% (inactive).
`CCN(CC)CCCNC(=O)c1c(O)c2cc(F)cc3c2n(c1=O)C(C)CC3` (stereo not given): the largest response in the series, negative = inhibition is 2.11% (inactive).
Take `Cc1cccc(NC(=O)c2sc3nc4c(c(-c5ccco5)c3c2N)CCC4)c1`: the largest response in the series, negative = inhibition is -15.6% (inactive).
The same measure, in the same setting: the same measure for `CC1Cc2cc(/C(O)=C3\C(=O)C(=O)N(Cc4cccnc4)C3c3ccccc3F)ccc2O1` (stereo not given): 11.3% (inactive).
Take `CCN(CC(=O)NC(=O)NCc1ccccc1)Cc1nc2ccccc2c(=O)[nH]1`: the largest response in the series, negative = inhibition is -53% (inactive).
As to `COC(=O)/C=C\C(=O)Nc1cccc([N+](=O)[O-])c1`, the Potency was 3.55 µM (active).
Turning to `C=CCSC1=C(C#N)C(c2cc(Br)c(O)c(OC)c2)CC(=O)N1` (stereo not given), the Potency is 25.1 µM (active).
Regarding `CCCCN=C1N/C(=C\c2ccco2)C(=O)N1c1ccccc1`, the Potency was 56.2 µM (active).
For `Oc1ccc(CNc2ccccc2O)cc1`, the Potency is 50.1 µM (active).
For `CCOC(=O)N1CCN(S(=O)(=O)N2CCCC(C(=O)NCCCN3CCC(C)CC3)C2)CC1` (stereo not given), the largest response in the series, negative = inhibition is 6.69% (inactive).
On to `CCOc1cc(C(=S)N2CCOCC2)ccc1O`, for which the Potency is 14.1 µM (active).
Consider `CCOC(=O)c1cc(Sc2ccccc2N)cc(C(=O)OCC)n1`, for which the largest response in the series, negative = inhibition is 2.06% (inactive).
Consider `O=c1c([N+](=O)[O-])cc(C(F)(F)F)cn1Cc1cccc(Cl)c1`, for which the largest response in the series, negative = inhibition is 3.19% (inactive).
The same measure, in the same setting: then `CC(C)(C)OC(=O)N1CCC(C(=O)NNC(=O)c2ccc(Cl)cc2Cl)CC1`, with 5.93% (inactive).
On the same count and under the same terms, then `CCOc1ccc(CNC(=O)CCC(=O)N2CCSc3ccccc32)cc1`, with 11.6% (inactive); and `CCOC(=O)c1ccc(NC(=O)CNC(=O)c2ccco2)cc1`, with 7.8% (inactive).
`CCOC(=O)C1(Cc2cccc(OC)c2)CCN(C(C)CC(C)(C)O)CC1` (stereo not given): the Potency was 35.5 µM (active).
On to `CCOC(=O)c1c(NC(=O)CSc2nccc(=O)[nH]2)sc(C)c1C`, for which the largest response in the series, negative = inhibition is 2.75% (inactive).
Still for that read-out and setting: the same measure for `Cc1nc(COc2cc3oc(=O)cc(C)c3cc2Cl)cs1`: -11.1% (inactive); for `Cc1nnc(SCC(N)=O)n1CC1CCCO1` (stereo not given): 13.7% (inactive).
Consider `CC(=O)Oc1c2c(c3c(c1CC=C(C)C)O[C@@]14C(=CC5CC1C(C)(C)OC4(C/C=C(\C)C(=O)O)C5=O)C3=O)OC(C)(CCC=C(C)C)C=C2` (stereo not given in full), for which the largest response in the series, negative = inhibition is -62.7% (inactive).
Consider `COC(=O)c1ccc(CSc2ccccc2C)o1`, for which the largest response in the series, negative = inhibition was 17.7% (inactive).
As to `CC(C)(C)c1nnc(NC(=O)C2c3ccccc3Oc3ccccc32)s1`, the Potency was 2.82 µM (active).
In the case of `O=c1oc2ccccc2cc1-c1cn(-c2ccccc2)c(=S)[nH]1`, the Potency was 35.5 µM (active).
For `NC(N)=N/N=C/c1ccc(OCc2ccc(Cl)cc2Cl)cc1`, the Potency was 31.6 µM (active).
As to `CCc1ccccc1NC(=O)CSc1nnc([C@@H](NC(=O)OC(C)(C)C)C(C)CC)o1` (stereo not given in full), the largest response in the series, negative = inhibition is 6.3% (inactive).
The same measure, in the same setting: the same measure for `Cc1nc2c(-c3ccc(F)cc3)c(C)nn2c(C)c1CCC(=O)NCc1ccco1`: -2.36% (inactive).
Regarding `CCOc1ccc(-n2c(SCC(N)=O)nnc2-c2ccco2)cc1`, the largest response in the series, negative = inhibition was 27.1% (inactive).
On the same count and under the same terms, then `Cc1ccc(NC(=O)CSc2nnc(-c3cnccn3)n2Cc2ccco2)cc1C`, with -38.6% (inactive); and `CC1(C)CCc2nc(SCc3ccccc3)c(C#N)cc2C1`, with -5.3% (inactive); and `O=C(COc1ccc(Cl)cc1)Nc1ccc2oc(=O)ccc2c1`, with -10.1% (inactive).
With `COc1ccc(C(=O)CC(=O)C(=O)Nc2cc([N+](=O)[O-])ccc2OC)cc1`, the largest response in the series, negative = inhibition was 1.31% (inactive).
Still for that read-out and setting: the same measure for `O=C1N/C(=C/c2cccn2-c2ccccc2)C(=O)N1c1cccc(Cl)c1`: 12.7% (inactive); for `Cc1cccc(NC(=O)C2CCCN(C(=O)NCc3ccccc3)C2)c1C` (stereo not given): 5.34% (inactive); for `Cc1ccc(C)c(NC(=O)CCC(=O)NNC(=O)c2cccs2)c1`: 3.73% (inactive).
With `O=C(Oc1ccccc1C(=S)N1CCCCC1)c1cc([N+](=O)[O-])cc([N+](=O)[O-])c1`, the Potency is 31.6 µM (active).
For `CC(=O)Nc1cccc(NC(=O)CSc2nccn2Cc2ccc(F)cc2)c1`, the largest response in the series, negative = inhibition is 11.3% (inactive).
On the same count and under the same terms, the same measure for `O=C(Nc1cccc(F)c1)[C@@H]1CCCN1`: 1.19% (inactive); for `N#Cc1ccccc1NC(=O)c1ccc2c(c1)OCO2`: 20.2% (inactive).
As to `COc1ccc(NC(=O)CSc2nnc(-c3cccs3)n2Cc2ccco2)cc1OC`, the Potency is 22.4 µM (active).
For `CCN(CC)/[N+]([O-])=N/Oc1cc(O/[N+]([O-])=N/N2CCCC2CO)c([N+](=O)[O-])cc1[N+](=O)[O-]` (stereo not given), the largest response in the series, negative = inhibition was -6.67% (inactive).
The same measure, in the same setting: then `CCN(CC)CCCNC(=O)CCn1nc(-c2ccc(Cl)cc2)ccc1=O`, with 13.6% (inactive).
On to `O=c1[nH]c(-c2cccs2)nc2ccccc12`, for which the largest response in the series, negative = inhibition is -0.0388% (inactive).
Still for that read-out and setting: then `COc1ccc(C2(O)C(=O)Nc3ccccc32)cc1` (stereo not given), with 5.11% (inactive).
On the same count and under the same terms, then `Cc1ccnc(N2CCCC(C(=O)NC3CC3)C2)n1` (stereo not given), with 12.1% (inactive); and `CN(Cc1ccco1)c1cc(-c2ccccc2C(F)(F)F)ncn1`, with -8.82% (inactive).
In the case of `CN(Cc1ccccc1)Cc1ccccc1F`, the Potency is 50.1 µM (active).
With `Cc1ccc(C(=O)NCC(=O)OCC(=O)NC2CCCCCCC2)cc1`, the largest response in the series, negative = inhibition was 15.7% (inactive).
As for `CC(=O)Nc1cccc(-c2csc(Nc3cccc(C)n3)n2)c1`, the Potency was 79.4 µM (active).
With `CN(C)/C=C1/C(=O)Nc2ccccc21`, the largest response in the series, negative = inhibition is -6.73% (inactive).
The same measure, in the same setting: then `Cc1ccc(/C=N/NC(=O)CSc2nc3ccccc3o2)cc1`, with -16.9% (inactive); and `CCOC(=O)c1c(NC(=S)NC(=O)c2ccco2)sc2c1CCCC2`, with -0.0002% (inactive).
As for `CNC(=S)N/N=C/c1ccc(N2CCOCC2)s1`, the Potency is 8.91 µM (active).
As to `O=C(c1cccnc1)N(c1cc2sc(=O)oc2c2ccccc12)S(=O)(=O)c1ccccc1`, the Potency was 3.98 µM (active).
Take `O=C(Nc1ccc(Cl)cn1)Nc1cccs1`: the Potency was 39.8 µM (active).
In the case of `CCN(CC)C(=O)CN(c1cccc([N+](=O)[O-])c1)S(=O)(=O)c1ccccc1`, the largest response in the series, negative = inhibition was 19.8% (inactive).
Still for that read-out and setting: then `Cc1c(C(=O)NCCN(C)C)oc2ccc(S(=O)(=O)N3CCCC3)cc12`, with 18.9% (inactive).
Take `Cc1cc(=O)oc2c3c(cc(OCC(=O)NCCC(=O)N[C@@H](C)C(=O)O)c12)OC(C)(C)CC3`: the largest response in the series, negative = inhibition was 2.46% (inactive).
Same read-out and setting: then `COC(=O)C1=CN(Cc2ccc(OC)cc2)C=C(C(=O)OC)C1c1ccc(O)c(OC)c1`, with -3.15% (inactive).
`Cc1nn(-c2ccccc2)c2c1c(C)c(CCC(=O)NCC1CCCO1)c(=O)n2C` (stereo not given): the largest response in the series, negative = inhibition is 20.2% (inactive).
The same measure, in the same setting: the same measure for `CC(C)NC(=O)c1ccc(Cl)cc1Cl`: 26.8% (inactive).
Same read-out and setting: then `Cc1cccc(C)c1NC(=S)N1CCCCCC1`, with 11.7% (inactive); and `CC1CN(CCOc2ccccc2[N+](=O)[O-])CC(C)O1` (stereo not given), with -26.3% (inactive).
Same read-out and setting: then `CN(C)CCCNC(=O)c1cc(C(=O)Cc2ccc(Cl)cc2)c[nH]1`, with 3.87% (inactive).
For the compound `COc1ccc(NS(=O)(=O)c2ccc(NC(=S)NC(=O)CC(C)C)cc2)cc1`, the largest response in the series, negative = inhibition was 3.37% (inactive).
Still for that read-out and setting: the same measure for `O=C(Nc1ccccc1Cl)Nc1cccc2cccnc12`: 2.31% (inactive); for `O=C(c1cccc(F)c1)N1CCN(c2ccc([N+](=O)[O-])c3cccnc23)CC1`: 1.54% (inactive); for `NC(=O)CC[C@@H]1NC(=O)[C@H](CO)NC(=O)c2cc([N+](=O)[O-])cc(I)c2NCC[C@@H](C(N)=O)NC1=O`: -7.09% (inactive).
On to `CSc1ccc(CCNC(=O)CS(=O)(=O)Cc2nc(-c3ccccc3F)oc2C)cc1`, for which the largest response in the series, negative = inhibition was 17.7% (inactive).
Take `CCOC(=O)C(=O)C1C(=O)Nc2ccccc21` (stereo not given): the Potency was 25.1 µM (active).
Turning to `COc1ccc(OC)c(-n2c(-c3ccn[nH]3)n[nH]c2=S)c1`, the largest response in the series, negative = inhibition is -5.99% (inactive).
As for `CCCCOC(=O)CNc1nnc(SCC(=O)OCC)[nH]c1=O`, the Potency was 20 µM (active).
Regarding `Cc1ccc(C(CNC(=O)Nc2ccccc2)N2CCN(C)CC2)cc1` (stereo not given), the largest response in the series, negative = inhibition is 6.82% (inactive).
Turning to `CCCCC(CC)CNC(=O)C(=O)C1C(=O)Nc2ccccc21` (stereo not given), the largest response in the series, negative = inhibition was 22% (inactive).
Same read-out and setting: then `O=C(O)CCCCCCCCc1cn(CN2C(=O)c3ccccc3C2=O)nn1`, with -11% (inactive); and `CC(=O)c1cc(C#N)c(N2CCCCC2)nc1C`, with 10.1% (inactive).
`CCOC(=O)[C@H]1[C@H]2COc3cc(OC)ccc3[C@@H]2N2C(=O)N(c3ccc(Br)cc3)C(=O)[C@@]12C`: the largest response in the series, negative = inhibition was 5.98% (inactive).
On to `Cc1noc(C)c1/C=N/Nc1ccc2ccccc2n1`, for which the largest response in the series, negative = inhibition is 25.3% (inactive).
Still for that read-out and setting: the same measure for `O=S(=O)(c1ccc(Br)cc1)c1nc(-c2ccccc2)oc1N1CCOCC1`: -5.06% (inactive).
On the same count and under the same terms, then `COc1ccc(C)cc1N(CC(=O)NC(C)c1ccccc1)S(C)(=O)=O` (stereo not given), with 4.53% (inactive).
On the same count and under the same terms, the same measure for `N#CC1=C(N)Oc2n[nH]c(CSc3ccccc3)c2C12C(=O)Nc1ccccc12` (stereo not given): 17.6% (inactive).
Turning to `Cc1ccc(/C=C(\C#N)C(=O)Nc2cccc3ncccc23)o1`, the Potency was 8.91 µM (active).
As to `Cc1cc(F)ccc1NC(=S)NCCc1ccccc1`, the largest response in the series, negative = inhibition is 0.31% (inactive).
Same read-out and setting: then `Cc1ccc(NC(=O)/C(=C\c2ccccc2)NC(=O)c2ccco2)cc1`, with 12.3% (inactive).
Same read-out and setting: the same measure for `Cc1cccc(NC(=O)CSCC(=O)Nc2nnc(C3CC3)s2)c1`: -4.58% (inactive).
Still for that read-out and setting: then `CCCCOc1ccc(-c2ncc(C(=O)OCC)c(N)n2)cc1`, with 3.34% (inactive).
Take `COc1ccc(C2=NS(=O)(=O)N(C)C(C(=O)N3CCCCC3)=C2)cc1`: the largest response in the series, negative = inhibition was 1.59% (inactive).
On the same count and under the same terms, the same measure for `Cc1cc(NC(=O)CCC(=O)N(CC(=O)NCC2CCCO2)c2ccccc2)no1` (stereo not given): -5.59% (inactive).
Still for that read-out and setting: the same measure for `COC(=O)CNC(=O)c1cc(-c2ccncc2)nc2ccccc12`: 8.93% (inactive); for `CS(=O)(=O)c1ccc(Cl)c(NC(=O)Nc2ccccc2)c1`: 7.87% (inactive).
On the same count and under the same terms, the same measure for `O=C(CN1CCN(c2ccc(F)cc2)CC1)Nc1ccccc1`: -1.74% (inactive); for `CCOC(=O)C1(C)NC(c2ccco2)C2C(=O)N(c3ccccc3)C(=O)C21` (stereo not given): 27.2% (inactive).
Consider `CCN(CC)CCC(c1ccc2c(c1)OCO2)c1c(OC)cc(OC)c2c(-c3ccccc3)cc(=O)oc12` (stereo not given), for which the largest response in the series, negative = inhibition was -27% (inactive) and -23.4% (inactive).
Same read-out and setting: the same measure for `Cc1ccc2cccc(OCCCOc3ccccc3CO)c2n1`: 13.6% (inactive); for `CC(=O)Nc1ccc(S(=O)(=O)NC2Cc3ccccc3C2)cc1`: 10.7% (inactive); for `O=C(O)c1ccc(/C=C2\SC(=S)N(NC(=O)c3ccc(Br)cc3)C2=O)cc1`: -5.87% (inactive).
With `CCc1ccc(NC(=O)N2CCN(c3ccccc3)CC2)cc1`, the largest response in the series, negative = inhibition is 3.63% (inactive).
With `COC(=O)c1cccc(-n2[nH]nnc2=S)c1`, the Potency is 15.8 µM (active).
